# Data reported in PubChem BioAssay (NCI).
# This is part of a sample that, as a whole, favours compounds with a hit. Of some 83,000 tested, about 20% had one in any assay.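 Single-dose data. Exposure time 48 hours. Values below 10 considered active.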 Values without a mark were called inactive. Activity calls are given as the source filed them.
# Test system: KM12 colon
# Experiment: NCI-60 one-dose screen, 48 h (100 = growth as untreated, 0 = no growth, -100 = all killed)
# Conditions: 10 µM
# Experimental: Growth inhibition of the KM12 human tumor cell line is measured as a screen for anti-cancer activity. Cells are grown in 96 well plates and exposed to the test compound for 48 hours. Compounds are tested at a single concentration, which is 10^-5 M for most compounds. The reported endpoint is percent growth (GI% or GIPRCNT), where numbers from 0 - 100% represent growth inhibition, and numbers from -100% - 0 represent cell death. For example, a value of 40 represents 60% growth inhibition. A value of 0 means no net growth occurred over the course of the experiment. A value of -40 indicates 40% of cells at the beginning of the experiment died by the end of the experiment. A value of -100 means all cells are dead at the end of the experiment.
# NCI-60 Human Tumor Cell Lines Screen was performed using the standard one-dose NCI protocol, which is described in more detail at https://dtp.cancer.gov/discovery_development/nci-60/default.htm.
# Compounds with GIPRCNT values below 10 were considered active. Activity score was based on GIPRCNT using the following formula: […]
# Score is 0 for GIPRCNT values of 100 or above, 50 for GIPRCNT values of 0, and 100 for GIPRCNT values of -100.
row,Structure (SMILES),growth
1,CNC(=O)c1cc(Oc2ccc(NC(=O)Nc3ccc(Cl)c(C(C)(C)C)c3)c(F)c2)ccn1,20.9%
2,Nc1ncc(-c2ccc(C(F)(F)F)cc2)c(NC2CCCCCC2)n1,31.6%
3,Brc1ccc(-c2cn3ccnc3c(-c3ccc(Br)cc3)n2)cc1,34.6%
4,CC(C)OCc1cc(CN2CCN(c3cccc(Cl)c3)CC2)c(O)c2ncccc12,-23% (active)
5,FC(F)(F)c1ccc(-c2cnc(Cl)nc2NCc2cc(C(F)(F)F)cc(C(F)(F)F)c2)cc1,13.1%
6,C#CCNCCCN1C(=O)c2ccc3c4c(ccc(c24)C1=O)C(=O)N(CCCNCC#C)C3=O,-80.4% (active)
7,COc1ccc(Nc2ccnc(N3CCN(c4ccnc5cc(Cl)ccc45)CC3)n2)cc1,2.49% (active)
8,COc1ccc(/C=C2\SC(=S)N(CCCN3CCOCC3)C2=O)c(OC)c1,97.2%
9,COc1ccc(Cn2cc3c(c2-c2ccccc2)CC(C)(C)c2cnoc2-3)cc1,29.1%
10,COc1cc(N=C2C(=O)N(Cc3ccccc3)c3ccccc32)cc(OC)c1OC,96.1%
11,COc1cc(CSc2nc3ccc(Cl)cc3c(=O)n2-c2ccccc2)cc(OC)c1OC,49.8%
12,O=C(c1ccc(Cl)cc1)c1no[n+]([O-])c1C(=O)c1ccc(Cl)cc1,88.5%
13,COc1ccc2nc(/C=C/c3ccc(N(C)C)cc3)sc2c1,104%
14,COc1ccc(-c2nnc(COc3ccc(NC(=O)Nc4ccccc4)cc3F)o2)cc1,68.5%
15,CCCOCC(O)CNCCN (stereo not given),122%
16,[O-]c1c[n+](-c2ccc(Cl)cc2)no1,95.8%
17,Cc1[nH]nc2c(=S)[nH]c(=O)[nH]c12,107%
18,CC(=O)Nc1nc(C)c(C(=O)N/N=C/c2cccn2C)s1,105%
19,COc1cc(/C=C/C(=O)c2cc(-c3ccc(C(F)(F)F)cc3)ccc2O)cc(OC)c1OC,69.2%
20,CNC(=O)c1cc(Oc2ccc(NC(=O)Nc3ccc(Cl)c(OC(C)C)c3)c(F)c2)ccn1,24.4%

row,Structure (SMILES),growth
1,CCN(CC)CCn1c(=N)n(CC(O)c2ccc(Cl)c(Cl)c2)c2ccccc21 (stereo not given),84.4%
2,CCc1c(C(=O)NCc2c(O)ccc3cccc(O)c23)[nH]c(C)c1C(C)=O,31.2%
3,COC(=O)c1c(C)nc(Nc2nc3ccccc3s2)nc1-c1ccc(Cl)cc1Cl,103%
4,CC(CNC(Cc1ccccc1)c1ccccc1)NC(Cc1ccccc1)c1ccccc1 (stereo not given),22.2%
5,O=C(c1ccccc1)C(Nc1ccccc1)c1ccccc1 (stereo not given),93.4%
6,COc1ccc(-c2nnc(SC/C(=N\O)c3ccccc3)o2)cc1,86.2%
7,O=C(NCCCl)c1cc(Cl)cc(Cl)c1,107%
8,COc1ccc(-c2nsc3c2NC(=O)CC3c2ccc(Cl)cc2)cc1 (stereo not given),82.7%
9,CC1(C)Cc2c(cn(Cc3ccccc3)c2-c2ccccc2)-c2oncc21,105%
10,COc1ccc(-c2cc(/C=C3\C(=O)Nc4cc(Cl)ccc43)[nH]n2)cc1OC,64.4%
11,COc1ccc2oc(=O)cc(C(c3ccc[nH]3)c3ccc[nH]3)c2c1,4.33% (active)
12,COc1ccc(-c2n/c(=C\c3c(O)[nH]c4ccccc34)cc3c2=Nc2ccccc2-3)cc1,5.41% (active)
13,CCn1nc(-c2ccc(C(=O)OC)cc2)nc2c(=O)n(C)c(=O)nc1-2,80.4%
14,COc1cc(-c2cc(/C=C/C(C)=O)[nH]n2)cc(OC)c1OC,72%
15,COc1ccc(-c2[nH]ncc2-c2cc(OC)c(OC)c(OC)c2)cc1,-8.7% (active)
16,CC(=O)c1ccc(NCn2nc(-c3ccc(Cl)cc3)oc2=S)cc1,93.1%
17,CN(C1c2ccccc2Oc2ccccc21)S(=O)(=O)c1cc(Cl)ccc1Cl,42.8%
18,Cc1cc(Cl)ccc1Nc1nc(C(F)(F)F)ccc1C(=O)N/N=C/c1ccccc1Cl,14.8%
19,COc1ccc2nc(C)cc(Nc3ccc(Cl)cc3)c2c1,107%
20,O=C1/C(=C/c2ccc(O)cc2)Cc2ccc(Cl)cc21,87.6%
